Assay results taken from PubChem BioAssay (Tox21).
Results filed as inconclusive are left out. Calls of active or inactive are those of the source. Unless noted, calls come from the whole dose curve; as a rule, active = well fitted curve in the direction sought with a large enough effect in the repeat runs; inconclusive = weak or mixed curves; inactive = no such curve, though single readings can be large; an effect the other way counts as inactive or inconclusive.

How the values were obtained:
[1] = molecular target: Progesterone receptor (Homo sapiens) (UniProt P06401); test: qHTS assay to identify small molecule antagonists of the progesterone receptor (PR) signaling pathway (AID 1346795; active = well fitted inhibition curve with a large enough effect in the signal ratio in the repeat runs, not every such curve was filed as active; the % refers to the signal ratio)
Chain of Progesterone receptor (Homo sapiens) (P06401 whole entry, looked up): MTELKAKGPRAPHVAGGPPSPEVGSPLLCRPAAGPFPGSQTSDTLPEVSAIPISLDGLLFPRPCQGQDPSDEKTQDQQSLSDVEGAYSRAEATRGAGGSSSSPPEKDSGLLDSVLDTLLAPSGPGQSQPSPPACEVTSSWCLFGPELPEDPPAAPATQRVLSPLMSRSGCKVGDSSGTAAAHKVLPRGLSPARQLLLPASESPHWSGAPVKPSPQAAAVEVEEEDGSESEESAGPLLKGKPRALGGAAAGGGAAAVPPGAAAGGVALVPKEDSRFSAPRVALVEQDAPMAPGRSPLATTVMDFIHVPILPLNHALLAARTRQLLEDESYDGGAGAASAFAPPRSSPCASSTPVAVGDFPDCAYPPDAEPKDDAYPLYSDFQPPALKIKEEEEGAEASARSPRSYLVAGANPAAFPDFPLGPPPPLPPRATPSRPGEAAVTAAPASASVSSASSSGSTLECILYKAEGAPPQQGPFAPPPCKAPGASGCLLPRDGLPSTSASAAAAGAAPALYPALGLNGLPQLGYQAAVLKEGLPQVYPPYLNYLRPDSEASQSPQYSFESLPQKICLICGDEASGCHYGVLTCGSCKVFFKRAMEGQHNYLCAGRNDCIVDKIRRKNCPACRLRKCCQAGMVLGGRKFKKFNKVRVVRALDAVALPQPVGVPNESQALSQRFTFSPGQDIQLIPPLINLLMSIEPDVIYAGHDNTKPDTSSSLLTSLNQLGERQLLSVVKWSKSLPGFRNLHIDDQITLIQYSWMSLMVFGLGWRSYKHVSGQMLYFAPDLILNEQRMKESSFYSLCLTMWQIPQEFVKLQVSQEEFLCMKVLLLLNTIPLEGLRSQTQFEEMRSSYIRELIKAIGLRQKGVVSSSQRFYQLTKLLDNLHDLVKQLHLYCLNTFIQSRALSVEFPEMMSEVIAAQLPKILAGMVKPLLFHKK
How it was run: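 Antagonist mode: compounds tested against 1 nM (final) promegestone stimulation in HEK293T cells expressing PR-UAS-bla reporter, 16 hr at 37C, 5% CO2; beta-lactamase activity detected via B/G FRET substrate after 2 hr at room temperature.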

[2] = qHTS assay to identify small molecule antagonists of the progesterone receptor (PR) signaling pathway - cell viability counter screen (AID 1346798); note: nearly all actives have a fitted effect of over 50% in size; note: potency is the fitted concentration of half-maximal effect; for activity change, negative = cytotoxicity: series mostly up to about 92 µM
How it was run: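 Counter screen for cytotoxicity: viability of PR-UAS-bla HEK293T cells was measured with CellTiter-Glo luminescence following 16 hr compound exposure in the presence of R5020.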

[3] = qHTS assay to identify small molecule agonists of the progesterone receptor (PR) signaling pathway - cell viability counter screen (AID 1346799; calls by dose curve; note: nearly all actives have a fitted effect of over 45% in size; note: potency is the fitted concentration of half-maximal effect)
How it was run: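 Cells (PR-UAS-bla HEK293T) are plated at 3,000/well in 2% charcoal-stripped FBS medium, rested 6 hr, dosed and incubated 16 hr at 37C. CellTiter-Glo is then added and luminescence measured after 30 min at room temperature.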

[4] = qHTS assay to identify small molecule antagonists of the TGF-beta/Smad signaling pathway - cell viability counter screen (AID 1346824); note: nearly all actives have a fitted effect of over 50% in size
How it was run: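 SBE-bla HEK 293T cells, incubated overnight, then compound plus 0.25 ng/mL TGF-beta1 (stock added) for 5 hr at 37 C. Viability was read in the same wells by CellTiter-Glo luminescence after 30 min at room temperature.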

[5] = qHTS assay to identify small molecule agonists of the TGF-beta/Smad signaling pathway - cell viability counter screen (AID 1346829); note: top concentration of the series differs between compounds; nearly all actives have a fitted effect of over 45% in size
How it was run: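 Same-well cytotoxicity: CellTiter-Glo added after the 2 hr room-temperature beta-lactamase substrate step, luminescence measured 30 min later; cells had 5 hr of compound at 37 C.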

[6] = qHTS assay to identify small molecule agonists of the TGF-beta/Smad signaling pathway (AID 1346859; active = well fitted activation curve with a large enough effect in the signal ratio in the repeat runs, not every such curve was filed as active; the % refers to the signal ratio; note: series mostly up to about 77 µM)
How it was run: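 Reporter line: HEK 293T with stably integrated SBE-controlled beta-lactamase. Compound exposure lasts 5 hr at 37 C and 5% CO2; substrate loading follows for 2 hr at room temperature, with emission read at 460 and 530 nm.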

[7] = molecular target: Thyrotropin-releasing hormone receptor (Homo sapiens) (UniProt P34981); test: qHTS assay to identify small molecule antagonists of the thyrotropin-releasing hormone receptor (TRHR) signaling pathway (AID 1346877; active = well fitted inhibition curve with a large enough effect in the repeat runs, not every such curve was filed as active; note: series mostly up to about 51 µM)
Chain of Thyrotropin-releasing hormone receptor (Homo sapiens) (P34981 whole entry, looked up): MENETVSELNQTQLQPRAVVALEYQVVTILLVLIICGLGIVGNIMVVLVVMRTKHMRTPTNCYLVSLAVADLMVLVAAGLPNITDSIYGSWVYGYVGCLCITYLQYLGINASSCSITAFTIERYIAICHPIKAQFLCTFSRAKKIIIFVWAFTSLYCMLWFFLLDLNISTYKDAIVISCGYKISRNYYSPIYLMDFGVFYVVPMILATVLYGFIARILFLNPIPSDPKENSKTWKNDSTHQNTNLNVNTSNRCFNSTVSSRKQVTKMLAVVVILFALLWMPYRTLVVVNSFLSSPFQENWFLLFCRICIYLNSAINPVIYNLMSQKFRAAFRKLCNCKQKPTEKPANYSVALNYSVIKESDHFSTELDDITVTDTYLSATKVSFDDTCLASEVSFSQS
How it was run: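 Cells (TRHR-HEK293) are plated and kept 18 h at 37 °C/5% CO2. A calcium-sensitive dye is added for 2 h, compound follows for 5 min at room temperature, and TRH is then given at 1 nM final.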

[8] = molecular target: Thyrotropin-releasing hormone receptor (Homo sapiens) (UniProt P34981); test: qHTS assay to identify small molecule agonists of the thyrotropin-releasing hormone receptor (TRHR) signaling pathway (AID 1346891; calls by dose curve;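 note: HEK293 cells expressing TRHR with calcium dye readout; series mostly up to about 58 µM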)
How it was run: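 Cells: TRHR-Hek293, seeded and incubated 18 h. Dye loading: 2 h at 37 °C. Compound added from DMSO stock by pin tool. Read-out: kinetic calcium fluorescence over 3 min.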

[9] = Human pregnane X receptor (PXR) small molecule agonists, qHTS cell viability counter screen (AID 1346977); note: nearly all actives have a fitted effect of over 50% in size
How it was run: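 Cytotoxicity counter screen run in the same wells as the PXR luciferase assay, using PXR-Luc HepG2 cells in charcoal-stripped serum medium. Viability: CellTiter-Fluor fluorescence after 24hr compound treatment.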

[10] = Caspase-3/7 induction in HepG2 cells by small molecules, qHTS assay (AID 1346978); note: nearly all actives have a fitted effect of over 15% in size
How it was run: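 Wild-type HepG2 cells, 2,000/well, settled 5 hr at 37 C and 5% CO2, then compound-treated for 17 hr; caspase-3/7 activity read by luminescent Caspase-Glo 3/7 after 30 min at room temperature.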

[11] = Caspase-3/7 induction in CHO-K1 cells by small molecules, qHTS cell viability counter screen (AID 1346979); note: nearly all actives have a fitted effect of over 35% in size
How it was run: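 Cytotoxicity counter screen run in parallel with the caspase-3/7 assay: CHO-K1 cells, 16hr compound treatment at 37C, then CellTiter-Fluor for 1hr before fluorescence reading.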

[12] = Caspase-3/7 induction in CHO-K1 cells by small molecules, qHTS assay (AID 1346980); note: nearly all actives have a fitted effect of over 15% in size
How it was run: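 Wild-type CHO-K1 cells exposed to compounds for 17hr at 37 C, 5% CO2. Caspase-3/7 activity then measured by Caspase-Glo 3/7 luminescence after 30min at room temperature.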

[13] = Caspase-3/7 induction in HepG2 cells by small molecules, qHTS cell viability counter screen (AID 1346981); note: series mostly up to about 92 µM; nearly all actives have a fitted effect of over 30% in size
How it was run: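 Steps: seed 2,000 HepG2 cells per well; incubate 5 hr at 37 C; pin-add compounds in DMSO; incubate 16 hr; add CellTiter-Fluor; after 1 hr at 37 C and 5% CO2, read fluorescence.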

[14] = molecular target: Nuclear receptor subfamily 1 group I member 2 (Homo sapiens) (UniProt O75469); test: Human pregnane X receptor (PXR) small molecule agonists, qHTS assay (AID 1346982); note: nearly all actives have a fitted effect of over 35% in size; note: potency is the fitted concentration of half-maximal effect
Chain of Nuclear receptor subfamily 1 group I member 2 (Homo sapiens) (O75469 whole entry, looked up): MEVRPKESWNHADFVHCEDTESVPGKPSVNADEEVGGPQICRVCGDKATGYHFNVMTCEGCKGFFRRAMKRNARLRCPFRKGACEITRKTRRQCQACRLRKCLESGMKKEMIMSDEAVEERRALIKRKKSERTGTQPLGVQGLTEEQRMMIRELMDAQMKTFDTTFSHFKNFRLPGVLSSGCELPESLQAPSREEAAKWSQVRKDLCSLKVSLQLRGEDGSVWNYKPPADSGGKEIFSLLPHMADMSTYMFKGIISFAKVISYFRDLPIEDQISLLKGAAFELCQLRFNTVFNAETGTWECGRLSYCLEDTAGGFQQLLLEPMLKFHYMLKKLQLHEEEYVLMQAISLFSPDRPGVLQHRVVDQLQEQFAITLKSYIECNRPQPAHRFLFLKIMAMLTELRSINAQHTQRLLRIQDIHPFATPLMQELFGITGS
How it was run: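 Agonist mode qHTS: PXR-Luc HepG2 cells plated 5 hr before DMSO-dissolved compounds were pinned in, cultured 24 hr at 37 C, 5% CO2; ONE-Glo luminescence readout.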

[15] = molecular target: Cytochrome P450 2C9 (Homo sapiens) (UniProt P11712); test: Cytochrome P450 Family 2 Subfamily C Member 9 (CYP2C9) small molecule antagonists: luciferase reporter qHTS assay (AID 1671198); note: series mostly up to about 120 µM; nearly all actives have a fitted effect of over 50% in size
Chain of Cytochrome P450 2C9 (Homo sapiens) (P11712 whole entry, looked up): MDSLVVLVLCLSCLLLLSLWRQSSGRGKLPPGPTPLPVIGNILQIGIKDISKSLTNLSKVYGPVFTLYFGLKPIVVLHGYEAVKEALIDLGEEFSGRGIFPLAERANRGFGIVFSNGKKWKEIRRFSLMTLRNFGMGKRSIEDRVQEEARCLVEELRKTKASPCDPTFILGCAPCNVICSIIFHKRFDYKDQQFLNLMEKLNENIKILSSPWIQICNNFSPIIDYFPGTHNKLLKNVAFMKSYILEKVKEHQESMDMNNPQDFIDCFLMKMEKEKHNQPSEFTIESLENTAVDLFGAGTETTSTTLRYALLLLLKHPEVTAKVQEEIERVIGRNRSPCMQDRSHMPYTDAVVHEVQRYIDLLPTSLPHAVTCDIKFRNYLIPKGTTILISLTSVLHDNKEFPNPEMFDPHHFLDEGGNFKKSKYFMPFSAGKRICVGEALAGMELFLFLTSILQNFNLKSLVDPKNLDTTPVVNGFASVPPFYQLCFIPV
How it was run: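 P450-Glo proluciferin substrate with CYP2C9 enzyme; 10 min RT preincubation, then NADPH regeneration 1 h at 37C; luciferin detection reagent 20 min RT, luminescence in relative luminescence units.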

[16] = molecular target: Cytochrome P450 2D6 (Homo sapiens) (UniProt P10635); test: Cytochrome P450 Family 2 Subfamily D Member 6 (CYP2D6) small molecule antagonists: luciferase reporter qHTS assay (AID 1671196); note: nearly all actives have a fitted effect of over 50% in size; note: potency is the fitted concentration of half-maximal effect; for activity change, negative = inhibition: series mostly up to about 120 µM
Chain of Cytochrome P450 2D6 (Homo sapiens) (P10635 whole entry, looked up): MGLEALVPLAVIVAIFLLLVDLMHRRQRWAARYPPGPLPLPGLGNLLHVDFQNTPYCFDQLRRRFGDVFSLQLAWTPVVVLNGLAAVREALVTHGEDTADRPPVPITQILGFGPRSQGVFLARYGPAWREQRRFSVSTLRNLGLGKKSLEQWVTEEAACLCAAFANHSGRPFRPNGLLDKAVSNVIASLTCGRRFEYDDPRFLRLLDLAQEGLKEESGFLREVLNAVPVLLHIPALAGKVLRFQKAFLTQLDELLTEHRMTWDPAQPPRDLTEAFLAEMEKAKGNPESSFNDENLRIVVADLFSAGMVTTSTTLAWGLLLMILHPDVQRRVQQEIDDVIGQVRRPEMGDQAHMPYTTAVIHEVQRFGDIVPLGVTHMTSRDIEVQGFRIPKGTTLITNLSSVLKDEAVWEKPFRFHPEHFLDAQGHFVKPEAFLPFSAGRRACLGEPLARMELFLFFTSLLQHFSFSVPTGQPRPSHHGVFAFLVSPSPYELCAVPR
How it was run: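 P450-Glo format: CYP2D6 converts a proluciferin substrate to luciferin in an NADPH-driven reaction lasting 1 h at room temperature. Light output, proportional to CYP2D6 activity, reflects interference by test chemicals.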

[17] = molecular target: Cytochrome P450 2C19 (Homo sapiens) (UniProt P33261); test: Cytochrome P450 Family 2 Subfamily C Member 19 (CYP2C19) small molecule antagonists: luciferase reporter qHTS assay (AID 1671197); note: nearly all actives have a fitted effect of over 65% in size; note: potency is the fitted concentration of half-maximal effect; for activity change, negative = inhibition: series mostly up to about 120 µM
Chain of Cytochrome P450 2C19 (Homo sapiens) (P33261 whole entry, looked up): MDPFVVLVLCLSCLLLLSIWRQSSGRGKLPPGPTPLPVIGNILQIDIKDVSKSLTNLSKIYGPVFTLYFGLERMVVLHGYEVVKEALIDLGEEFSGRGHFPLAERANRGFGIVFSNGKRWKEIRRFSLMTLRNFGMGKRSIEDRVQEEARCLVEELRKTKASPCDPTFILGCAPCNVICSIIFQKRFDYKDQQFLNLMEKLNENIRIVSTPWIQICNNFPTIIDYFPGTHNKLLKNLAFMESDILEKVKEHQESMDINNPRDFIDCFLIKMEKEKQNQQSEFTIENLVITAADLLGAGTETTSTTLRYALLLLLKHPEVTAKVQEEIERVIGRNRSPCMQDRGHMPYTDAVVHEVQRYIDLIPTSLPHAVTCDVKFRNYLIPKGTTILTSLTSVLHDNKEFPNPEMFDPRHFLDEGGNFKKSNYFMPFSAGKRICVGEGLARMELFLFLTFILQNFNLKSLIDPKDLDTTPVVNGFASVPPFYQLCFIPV
How it was run: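 Quantitative high-throughput screen of the Tox21 library using CYP2C19 with proluciferin substrate. Reaction: NADPH regeneration, 37C, 1 h, after 10 min compound preincubation at room temperature. Readout: luminescence.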
% is set by controls: 0 for no effect and ±100 for the full control effect.

CC(=O)c1ccccc1N
inactive: Potency [1] | Potency [2] | Potency [3] | Potency [4] | Potency [5] | Potency [6] | Potency [7] | Potency [8] | Potency [9] | Potency [10] | Potency [11] | Potency [12] | Potency [13] | Potency [14] | Potency [15]

CC[N+](CC)(CC)Cc1ccccc1
inactive: Potency [1] | Potency [2] | Potency [3] | Potency [4] | Potency [5] | Potency [6] | Potency [7] | Potency [8] | Potency [9] | Potency [10] | Potency [12] | Potency [13] | Potency [17] | Potency [15]
active: Potency [16] 35.6 µM

COc1cccc(O)c1
inactive: Potency [1] | Potency [2] | Potency [3] | Potency [4] | Potency [5] | Potency [6] | Potency [7] | Potency [8] | Potency [9] | Potency [10] | Potency [11] | Potency [12] | Potency [13] | Potency [16] | Potency [17] | Potency [15]

CC(=O)OC1CCCCC1
inactive: Potency [1] | Potency [2] | Potency [3] | Potency [4] | Potency [5] | Potency [6] | Potency [7] | Potency [8] | Potency [9] | Potency [10] | Potency [12] | Potency [13] | Potency [16] | Potency [17] | Potency [15]

CN(C)CCN1CCOCC1
inactive: Potency [1] | Potency [2] | Potency [3] | Potency [4] | Potency [5] | Potency [6] | Potency [7] | Potency [8] | Potency [9] | Potency [10] | Potency [11] | Potency [12] | Potency [13] | Potency [14] | Potency [17] | Potency [15]

Cn1cccc1
inactive: Potency [1] | Potency [2] | Potency [3] | Potency [4] | Potency [5] | Potency [6] | Potency [7] | Potency [8] | Potency [9] | Potency [10] | Potency [11] | Potency [12] | Potency [13] | Potency [14] | Potency [17] | Potency [15]

c1cc2c3c(c1)ccc1cccc(c13)C2
inactive: Potency [1] | Potency [2] | Potency [3] | Potency [4] | Potency [5] | Potency [6] | Potency [7] | Potency [8] | Potency [9] | Potency [10] | Potency [11] | Potency [12] | Potency [13]
active: Potency [17] 40.8 µM

CCCCCCCCCCc1ccccc1
inactive: Potency [1] | Potency [2] | Potency [3] | Potency [4] | Potency [5] | Potency [6] | Potency [7] | Potency [8] | Potency [9] | Potency [10] | Potency [11] | Potency [12] | Potency [13] | Potency [16] | Potency [17] | Potency [15]

CCc1cccc(C)c1
inactive: Potency [1] | Potency [2] | Potency [3] | Potency [4] | Potency [5] | Potency [6] | Potency [7] | Potency [8] | Potency [9] | Potency [10] | Potency [11] | Potency [12] | Potency [13] | Potency [16] | Potency [17] | Potency [15]

CCC(=O)CC(C)CC (stereo not given)
inactive: activity change, negative = inhibition [1] 2.97% [at 0.348 µM] | activity change, negative = cytotoxicity [2] -3.42% [at 0.348 µM] | activity change, negative = cytotoxicity [3] 1.66% [at 0.349 µM] | viability change, negative = cytotoxic [4] 13.2% [at 0.29 µM] | activity change, negative = cytotoxicity [5] 3.15% [at 0.29 µM] | activation [6] -0.839% [at 0.29 µM] | activity change, negative = cytotoxicity [9] 0.0659% [at 0.349 µM] | caspase activation [10] 1.2% [at 0.349 µM] | activity change, negative = cytotoxicity [11] 4.19% [at 0.349 µM] | caspase-3/7 activation [12] 0.142% [at 0.349 µM] | activity change, negative = cytotoxicity [13] 6.32% [at 0.349 µM] | activation [14] 2.33% [at 0.349 µM] | activity change, negative = inhibition [16] -13% [at 0.435 µM] | activity change, negative = inhibition [17] -5.38% [at 0.435 µM] | activity change, negative = inhibition [15] -10.1% [at 0.435 µM]

O=CC1CC1
inactive: Potency [1] | Potency [2] | Potency [3] | Potency [4] | Potency [5] | Potency [6] | Potency [7] | Potency [8] | Potency [9] | Potency [10] | Potency [11] | Potency [12] | Potency [13] | Potency [16] | Potency [17] | Potency [15]

CC(=O)C=O
inactive: Potency [1] | Potency [2] | Potency [3] | Potency [4] | Potency [5] | Potency [6] | Potency [9] | Potency [10] | Potency [11] | Potency [12] | Potency [13] | Potency [14] | Potency [16] | Potency [17] | Potency [15]

OCCN1CN(CCO)CN(CCO)C1
inactive: Potency [1] | Potency [2] | Potency [3] | Potency [4] | Potency [5] | Potency [6] | Potency [7] | Potency [8] | Potency [9] | Potency [10] | Potency [11] | Potency [12] | Potency [13] | Potency [14] | Potency [15]

CCc1c(C(=O)O)c(=O)cnn1-c1ccc(Cl)cc1
inactive: Potency [1] | Potency [2] | Potency [3] | Potency [4] | Potency [5] | Potency [6] | Potency [7] | Potency [8] | Potency [9] | Potency [10] | Potency [12] | Potency [13] | Potency [14] | Potency [16] | Potency [17] | Potency [15]

Cc1ccc(CCn2c3c(c4cc(Cl)ccc42)CN(C)CC3)cn1
inactive: Potency [1] | Potency [4] | Potency [5] | Potency [6] | Potency [7] | Potency [8] | Potency [10] | Potency [12] | Potency [15]
active: Potency [2] 26.6 µM | Potency [3] 21.1 µM | Potency [14] 33.5 µM | Potency [16] 7.76 µM | Potency [17] 17.4 µM

O=S(=O)(O)CCCN1CCOCC1
inactive: Potency [1] | Potency [2] | Potency [3] | Potency [4] | Potency [5] | Potency [6] | Potency [7] | Potency [8] | Potency [9] | Potency [10] | Potency [12] | Potency [13] | Potency [16] | Potency [17] | Potency [15]
